# Source: PubChem BioAssay
# TTR transcr act: TTR transcription activators in neuroblastoma reporter cells, primary screen, cell-based, luminescence, SH-SY5Y, TTR promoter Gaussia luciferase; 100% = recombinant luciferase protein wells; hit rate 1.3% among 92,000; activation, % at 16.7 µM; AID 1117267, 2014;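 active = activation above the mean of all tested compounds plus 3 SD, cut at about 9.5% in these data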;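 also: cells exposed to compounds for one day before reading; 0% = median of all test compound wells on the plate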
# HuH7 TTR inh: TTR promoter reporter inhibitors in hepatoma cells, counter-screen for TTR transcription activator project, cell-based, luminescence, HuH7 hepatoma. shares compounds with TTR transcr act. HuH7 TTR promoter-Gaussia luciferase reporter. inhibition, % at 16.7 µM. hit rate 4% among 1,100. AID 1117279, 2014;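 active = average inhibition above the solvent-only control wells' mean plus 3 SD, cut at about 15% in these data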;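 also: 0% = cells with DMSO only and 100% = cells with inhibitor control FD; inhibitors lower well luminescence so higher value means more inhibition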
# TTR up confirm: TTR transcription activators, retest, confirmation, cell-based, luminescence, SH-SY5Y, triplicate | shares compounds with TTR transcr act | 1,100 tested, under 10 active | activation, % at 16.7 µM | SHSY5Y TTR promoter Gaussia luciferase; 100% = purified Lucia enzyme wells, no cells;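 active = mean activation above a set limit taken from the earlier primary screen, cut at about 11% in these data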;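 also: 0% = DMSO-treated cells and 100% = recombinant Lucia luciferase without cells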
# The depositor's hits bear a star. The full list was thinned out, with hits kept by preference.
SMILES,TTR transcr act,others
Cc1nc2nc(NCc3cccs3)nn2c(C)c1Cl,-1,
O=C(Cn1cnc2ccccc2c1=O)c1c[nH]c2ccccc12,-1,
CCOC(=O)N1C(=O)NC(=O)C1c1ccc(OC)cc1 (centres undefined),-1,
CCCCCCCCN1C(=O)[C@@H](CC(=O)NCc2ccccc2)C[C@@]2(C(=O)OC)C1=C[C@H](C(C)C)O[C@@H]2C1CC1,3,
COc1ccc(C(C)=O)cc1COC(=O)c1ccc(OCc2c(C)noc2C)cc1,1,
Cc1cc(/C=N/N2CCN(C)CC2)c(C)n1-c1ccccc1F,9.7*,HuH7 TTR inh=-12;TTR up confirm=1
Oc1cccc(-c2nnc(-c3cccc(O)c3)nn2)c1,0,
CCC(C)Sc1ccc([C@H]2N[C@@](CC(C)C)(C(=O)OC)[C@H]3C(=O)N(CC)C(=O)[C@@H]23)cc1 (some centres undefined),3,
Cc1noc(NC(=O)c2ccc(F)cc2)c1C#N,14*,HuH7 TTR inh=-17;TTR up confirm=0
O=C(CSc1nnc(CNC(=O)c2ccccc2)o1)Nc1ccc2c(c1)OCO2,0,
O=C(OCc1cn(Cc2ccccc2)nn1)N1CCOCC1,2,
COC(=O)c1cc(NC(=O)C2CC(=O)NC(=NCc3ccc(OC)cc3)S2)cc(C(=O)OC)c1 (centres undefined),1,
